According to PubChem BioAssay (NCATS):
Results filed as inconclusive are left out. Unmarked numbers belong to inactive results. Calls of active or inactive are those of the source. Calls come from the whole dose curve; as a rule, active = well fitted cell-killing curve with a large enough effect; inconclusive = small, poorly fitted or top-dose-only effect; inactive = flat fitted curve, though single readings scatter.

Experiment: qHTS of pediatric cancer cell lines to identify multiple opportunities for drug repurposing: Primary screen for Rh18 cells (AID 1347102); note: nearly all actives have a fitted effect of over 65% in size
Details: Rh18 rhabdomyosarcoma viability, CellTiter-Glo luminescence, 48 h; series mostly up to 46 µM; activity change, negative = cytotoxic: at the top concentration
Text: Drug repurposing or repositioning has been offered as a strategy for drug development in oncology programs. This approach has special potential for childhood cancers and other rare or orphan diseases, where the expected return on new drug development has been a disincentive to pharmaceuticals.
In this project we exploit the poly-pharmacology of drugs to discover new indications via phenotypic screening of a panel of 19 well-characterized cell lines derived from solid tumors seen in children and adolescents. The goal is to identify approved drugs with previously unrecognized anticancer properties that has the potential to reveal new mechanisms and biological processes involved in carcinogenesis or drug resistance. We employed a titration-based paradigm (quantitative high-throughput screening or qHTS), where all compounds were tested at multiple concentrations for their effect on cell viability. Concentration-response curves (CRCs) were derived directly from the primary screen, and both potency and efficacy values were used to identify compounds with robust bioactivity profiles. We screened the NIH Chemical Genomics Center (NCGC) Pharmaceutical Collection (NPC) and Mechanism Interrogation Plate (MIPE) small molecule collections of approved and investigational compounds against these cell lines; and measured metabolically active cells after 48 hours of compound treatment as a proxy for cell viability.
Assay Submitter: Nathalia J. Martinez, National Center for Advancing Translational Sciences, National Institutes of Health, Rockville, MD, USA; email: natalia.martinez@nih.gov
[1] Shen, M et al. Quantitative high-throughput phenotypic screening of pediatric cancer cell lines identifies multiple opportunities for drug repurposing. Oncotarget 2017 Dec 19;9(4):4758-4772. PMID 29435139.
The cells were obtained from University of North Carolina (UNC), Pediatric Preclinical Testing Program (PPT), and Coriell Institute (CI).
qHTS cell viability assay:
Cells were assayed in growth media at a density of 500-1,000 cells/well. Five microliters of cells were dispensed into 1,536-well, white, solid-bottom, TC-treated plates (Greiner Bio One) using a multidrop dispenser and incubated at 37 degrees C, 5% CO2, under a humidified atmosphere for 5 hours. Twenty-three nanoliters of compounds and controls (neutral control DMSO or positive control bortezomib at final concentration of 2.3 µM) were subsequently transferred by Kalypsys pintool. For primary screens, the MIPE collection was tested at 11-point dilutions (final concentrations range from 0.78 nM to 46 µM) and the NPC collection at 8-point dilutions (final concentrations range from 0.59 nM to 46 µM). Compounds tested in follow-up screens were assayed at 11-point dilutions. Cells were incubated for 48 hours, followed by addition of 3 µL of CellTiter-Glo (Promega). After a 15 min incubation at room temperature, samples were analyzed for luminescence intensity using a ViewLux High-throughput CCD imager equipped with clear filters.
% is set by controls: 0 for no effect and ±100 for the full control effect; potency is the fitted concentration of half-maximal effect.

Row | Structure (SMILES) | activity change, negative = cytotoxic | Potency
1 | C[C@@]1(c2cc(-c3cncnc3)c(F)cc2F)CCSC(N)=N1 | -14.2% | 
2 | CN(C)CCOc1ccc(C(=C(CCCl)c2ccccc2)c2ccccc2)cc1 | 12.3% | 
3 | C#CCN(C)CC1=Cc2ccccc2Oc2ccccc21 | -28% | 
4 | CCN1C[C@H](C)n2c(c(O)c3c(=O)n(Cc4ccc(F)c(Cl)c4)nc(C(=O)NC)c32)C1=O | -4.24% | 
5 | CC(C)CN(C[C@@H](O)[C@H](Cc1ccccc1)NC(=O)O[C@H]1CO[C@H]2OCC[C@H]21)S(=O)(=O)c1ccc(N)cc1 | -20% | 
6 | CC=C1C2C=C(C)CC1(N)c1ccc(=O)[nH]c1C2 (stereo not given) | 11.2% | 
7 | COc1cc2c(cc1OC)CC(=O)N(CCCN(C)C[C@H]1Cc3cc(OC)c(OC)cc31)CC2 | -8.99% | 
8 | Cc1cnc(Nc2cccc(CN3CCOCC3)c2)nc1Nc1cccc(S(=O)(=O)NC(C)(C)C)c1 |  | 8.33 µM (active)
9 | CN1CCc2c(n(Cc3ccc(C(=O)NO)cc3)c3ccccc23)C1 |  | 18.7 µM (active)
10 | CCOC(=O)[C@H](CCc1ccccc1)N[C@@H](C)C(=O)N1CCCC1C(=O)O (stereo not given in full) | 4.58% | 
11 | CN1c2ccccc2C(=O)N2CCc3c([nH]c4ccccc34)C21 (stereo not given) | 7.19% | 
12 | CN(C)CCOc1cc(-c2cn[nH]c2)ccc1NC(=O)C1COc2ccccc2O1 (stereo not given) | -20.7% | 
13 | COc1nc(C)cnc1NS(=O)(=O)c1cccnc1-c1ccc(-c2nnco2)cc1 | 4.1% | 
14 | O=C(c1ccc(C(=O)N2CCC(N3CCCC3)CC2)c(Nc2ccccc2)c1)N1CCC(N2CCCC2)CC1 | 18.3% | 
15 | COc1cc([C@H]2Oc3cc([C@H]4Oc5cc(O)cc(O)c5C(=O)[C@H]4O)ccc3O[C@H]2CO)ccc1O | -19.5% | 
16 | Cc1cccc2c1CC[C@H](CN1CCC(c3c(Cl)cccc3Cl)CC1)C[C@@H]2O | -28.1% | 
17 | COc1cc(C=CC(=O)O)ccc1O | 4.19% | 
18 | O=C(CC12CC3CC(CC(C3)C1)C2)Nc1cccc2nc(NCCNCCO)ccc12 | -21.8% | 
19 | CN(C)CCN(Cc1ccc(Cl)cc1)c1ccccn1 | -8.29% | 
20 | Cn1c(=O)c(Oc2ccc(F)cc2F)cc2cnc(NC3CCOCC3)nc21 | -19.9% | 

Row | Structure (SMILES) | activity change, negative = cytotoxic | Potency
21 | CS(=O)(=O)c1ccc(C2=C(c3ccccc3)C(=O)OC2)cc1 | 11.2% | 
22 | COc1ccc2nc3cc(Cl)ccc3c(Nc3cc(CN4CCCC4)c(O)c(CN4CCCC4)c3)c2n1 | 3.33% | 
23 | CCC=CC[C@H]1C(=O)CC[C@@H]1CC(=O)OC | 8.52% | 
24 | O=S(=O)(NCCNCC=Cc1ccc(Br)cc1)c1cccc2cnccc12 |  | 16.6 µM (active)
25 | C[C@]12C=CC(=O)C=C1CC[C@@H]1[C@@H]2[C@@H](O)C[C@@]2(C)[C@@H]1CC[C@]2(O)C(=O)CO | -12.8% | 
26 | Cc1ccccc1C(C(=O)NC1CCCCC1)N(C(=O)CNc1ccc(C#N)cc1)c1cccc(F)c1 (stereo not given) | 2.52% | 
27 | CC(C)N(CCCNC(=O)Nc1ccc(C(C)(C)C)cc1)C[C@H]1O[C@@H](n2cc(Br)c3c(N)ncnc32)[C@H](O)[C@H]1O |  | 20.9 µM (active)
28 | Cc1cnc(CNC(=O)c2c(=O)c3ccc(N4CCCN(C)CC4)nc3n3c2sc2ccccc23)cn1 | 2.18% [at 16.1 µM] | 
29 | CC(O)=C(C#N)C(=O)Nc1ccc(C(F)(F)F)cc1 | -4.26% | 
30 | Cc1ccc(C(=O)N(CCCN)[C@@H](c2oc3cc(Cl)ccc3c(=O)c2Cc2ccccc2)C(C)C)cc1 |  | 26.4 µM (active)
31 | O=C1CCCC(=O)C1C(=O)c1ccc(C(F)(F)F)cc1[N+](=O)[O-] | 0.457% | 
32 | Nc1ncnc2c1c(-c1cccc(OCc3ccccc3)c1)cn2C1CC(CN2CCC2)C1 (stereo not given) | -23.9% | 
33 | NC(=O)c1ccc(N(C(N)=O)c2c(F)cccc2F)nc1-c1ccc(F)cc1F | 3.56% | 
34 | C#C[C@]1(O)CC[C@H]2[C@H]3CCc4cc(OC)ccc4[C@H]3CC[C@@]21C | 7.31% | 
35 | Cc1nc(C(=O)NCC(=O)O)c(O)c2ccc(Oc3ccccc3)cc12 | 4.54% | 
36 | COc1ccc(C=CC(=O)Nc2ccccc2C(=O)O)cc1OC | -1.95% | 
37 | CCCCCCOC(=O)N=C(N)c1ccc(NCc2nc3cc(C(=O)N(CCC(=O)OCC)c4ccccn4)ccc3n2C)cc1 | 1.68% | 
38 | C=C1c2cccc(O)c2C(O)=C2C(=O)[C@@]3(O)C(O)=C(C(N)=O)C(=O)[C@@H](N(C)C)[C@@H]3[C@@H](O)[C@H]12 | -15.9% | 
39 | OCCn1cc(-c2ccc3c(c2)CCC3=NO)c(-c2ccncc2)n1 | 16.1% | 
40 | CN1C(=O)C[C@H](C(=O)N[C@@H](Cc2cnc[nH]2)C(=O)N2CCC[C@@H]2C(N)=O)NC1=O | -9.67% | 
